These results are taken from PubChem BioAssay.

Test [1] concerns TRPC4 beta (transient receptor potential cation channel C4), mouse. The experiment in a line: TRPC4 cation channel opening, retest – cell-based, Fluo4 calcium, HEK293 TRPC4beta/mu-opioid, duplicates, 10 µM, confirmation (AID 2426). The following applies: Fluo4 calcium fluorescence, at 10 µM; stronger effect = higher value.
Test [2] has as its system transient receptor potential cation channel C4 beta (TRPC4), mouse. The experiment in a line: TRPC4 cation channel opening, second retest – cell-based, second round, Fluo4, HEK293 TRPC4beta/mu-opioid, 1 µM, confirmation (AID 2461;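 active = primary screen active and over 50% activation in each of two duplicate runs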). The following applies: Fluo4 calcium fluorescence, at 1 µM; stronger effect = higher value.
Test [3] deals with TRPC4 (transient receptor potential cation channel C4 beta), mouse. The experiment in a line: potentiation of DAMGO EC20 TRPC4 response – cell-based, second round, Fluo-4, HEK293 TRPC4beta/mu-opioid, 1 µM, confirmation (AID 2554;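 active = primary screen hit whose fluorescence ratio, in both repeats, exceeds the weak agonist control mean by 3 SD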). The following applies: DAMGO EC20, Fluo-4 calcium flux, at 1 µM; stronger effect = higher value.
Test [4] has as its system TRPC4 beta (transient receptor potential cation channel C4), mouse. The experiment in a line: potentiation of DAMGO EC20 TRPC4 response – cell-based, Fluo-4, HEK293 TRPC4beta/mu-opioid, confirmation (AID 2555;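 active = primary screen hit whose calcium fluorescence ratio, in both repeats, exceeds the weak agonist control mean by 3 SD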). The following applies: DAMGO EC20, Fluo-4 calcium flux, at 10 µM; stronger effect = higher value. (Calcium assays in cells follow changes in intracellular calcium, usually with a dye or a luminescent sensor.)

Test [5] concerns the target Short transient receptor potential channel 4 (Mus musculus) (UniProt Q9QUQ5). The test is described as follows: blockers of DAMGO-evoked TRPC4 calcium flux – cell-based, Fluo4, HEK293 TRPC4beta/mu-opioid, confirmation (AID 2636;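 active = calcium signal cut by more than 3 SD below the full-agonist control yet still positive, in both repeats and the earlier primary screen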). As to conditions: at 10 µM; stronger effect = higher value.
Test [6] shares this target. The test is described as follows: blockers of DAMGO-evoked TRPC4 calcium flux – cell-based, second round, Fluo4, HEK293 TRPC4beta/mu-opioid, 1 µM, confirmation (AID 2637;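 active = calcium signal ratio cut to more than 3 SD under the fully stimulated control mean yet still positive, in both repeats and the primary screen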;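 for inhibition: percent of integrated ratio relative to wells lacking test compound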). As to conditions: at 1 µM; stronger effect = higher value.
Test [7] has the same target. The experiment in a line: calcium entry via TRPC4 opening agents – cell-based, HEK293 TRPC4/mu-opioid, Fluo-4 calcium, dose response (AID 434937;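 active = primary screen activator hit with a dose response curve and TRPC4 channel activation at any tested dose; inactive = no activation, no dose response, or not a primary hit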).
Test [8] has the same target. The test is described as follows: potentiation of DAMGO-evoked TRPC4 calcium signal – cell-based, HEK293 TRPC4/mu-opioid, Fluo-4 calcium, EC20 DAMGO, dose response (AID 434941;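 active = earlier screen potentiator hit that boosts the TRPC4 ion channel at some dose, with a dose response; inactive = no potentiation, no dose response, or not a prior hit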;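 note: calcium entry triggered by an EC20 dose of DAMGO at the co-expressed mu-opioid receptor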).
Test [9] has as its target Short transient receptor potential channel 6 (Mus musculus) (UniProt Q61143). The experiment in a line: TRPC6 blockade by TRPC4 inhibitor hits – cell-based, HEK293, membrane potential dye, duplicate, selectivity assay for TRPC4 inhibitor project, confirmation (AID 434948;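 active = active in primary screen and both duplicates, each dropping signal beyond three positive-control SD with fluorescence still positive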). The following applies: HEK293 TRPC6, membrane potential dye fluorescence, at 10 µM, stimulated with maximal-effect acetylcholine; stronger effect = higher value.

For test [10] the target is unchanged. The experiment in a line: TRPC6 opening by TRPC4 activator hits – cell-based, HEK293, membrane potential dye, duplicate, selectivity assay for TRPC4 activator project, confirmation (AID 434950;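 active = membrane potential signal rise above negative control mean plus 3 SD in both duplicates, also active in the earlier TRPC4 screen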). As to conditions: HEK293 TRPC6, membrane potential fluorescence, at 10 µM; activation: stronger effect = higher value; outcome: activation.
Test [11] has the same target. The test is described as follows: positive modulators of mouse TRPC6 channel – HEK293 cells, membrane potential dye, duplicate, selectivity assay for TRPC4 potentiator project, confirmation (AID 434952;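 active = compound raising the membrane signal above positive-control mean plus 3 SD in both repeats, and a primary screen hit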). As to conditions: HEK293 TRPC6, membrane potential dye fluorescence, at 10 µM, maximal acetylcholine added after compound; stronger effect = higher value.
Test [12] concerns the target Short transient receptor potential channel 4 (Mus musculus) (UniProt Q9QUQ5). The test is described as follows: calcium flux activators in TRPC4/5HT1a cells, counter-screen for TRPC4 activator project, cell-based, second counter screen, HEK293 TRPC4/5HT1a, Fluo-4 (AID 434977;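 active = calcium signal rise above buffer-control mean plus 5 SD in both duplicates, and also a hit in the primary screen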). As to conditions: Fluo-4 calcium flux, at 10 µM; stronger effect = higher value.
The nature of test [13]: serotonin-gated TRPC4 signal block – cell-based, second counter screen, HEK293 TRPC4/5HT1a, Fluo-4, counter-screen for TRPC4 inhibitor project, confirmation (AID 434978;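 active = primary screen active whose calcium signal fell more than 3 SD beyond the full-serotonin control mean in both duplicate plates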;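 for outcome: serotonin given first at submaximal then at maximal dose after compound preincubation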). As to conditions: Fluo-4 calcium flux, at 10 µM, serotonin added to trigger calcium flux; stronger effect = higher value.
For test [14], the system named is TRPC4 (mouse), co-expressed with 5HT1a in HEK293. The experiment in a line: enhancement of serotonin-evoked TRPC4 response – cell-based, second counter screen, HEK293 TRPC4/5HT1a, Fluo-4, counter-screen for TRPC4 potentiator project, confirmation (AID 434979;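 active = signal rise over 3 SD above mean of control wells given weak agonist, in both repeats and first screen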). As to conditions: Fluo-4 calcium flux, at 10 µM, serotonin added at its EC20 dose; stronger effect = higher value.
Test [15] can be described thus: nonspecific calcium rise without TRPC4 – cell-based, HEK293 mu-opioid receptor line, counter-screen for TRPC4 activator project, confirmation (AID 449723;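 active = hit in primary screen, with calcium signal over 5 SD above buffer well mean in both duplicates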;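 note: counter screen cells carry the mu-opioid receptor alone and lack TRPC4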). The following applies: HEK293 mu-opioid cells, Fluo-4 calcium fluorescence, at 10 µM; stronger effect = higher value. (Counterscreens check selectivity or assay interference.)
The nature of test [16]: nonspecific potentiation of DAMGO calcium response – cell-based, HEK293 mu-opioid receptor line, counter-screen for TRPC4 allosteric potentiator project, confirmation (AID 449724;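 active = calcium signal rise more than 3 SD above the low-dose agonist control mean, in both duplicate plates and the primary screen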;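 note: HEK293 cells carrying mu-opioid receptor only with no TRPC4 channel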). As to conditions: HEK293 mu-opioid receptor cells, Fluo-4 calcium flux, at 10 µM, compound added before EC20 DAMGO stimulus; stronger effect = higher value.

In general, inhibition refers to the drop in the measured response relative to a control, in per cent.

Each structure is given as a SMILES string. For some of these results: Entries with a potency or affinity are not part of this list. The source made the active and inactive calls.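 Rule for the calls, unless noted: active = fluorescence ratio normalized to control raised more than 50% in primary screen plus both repeat runs; inactive = the rest.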

Sequence of Short transient receptor potential channel 6 (Mus musculus) (Q61143 whole entry, looked up): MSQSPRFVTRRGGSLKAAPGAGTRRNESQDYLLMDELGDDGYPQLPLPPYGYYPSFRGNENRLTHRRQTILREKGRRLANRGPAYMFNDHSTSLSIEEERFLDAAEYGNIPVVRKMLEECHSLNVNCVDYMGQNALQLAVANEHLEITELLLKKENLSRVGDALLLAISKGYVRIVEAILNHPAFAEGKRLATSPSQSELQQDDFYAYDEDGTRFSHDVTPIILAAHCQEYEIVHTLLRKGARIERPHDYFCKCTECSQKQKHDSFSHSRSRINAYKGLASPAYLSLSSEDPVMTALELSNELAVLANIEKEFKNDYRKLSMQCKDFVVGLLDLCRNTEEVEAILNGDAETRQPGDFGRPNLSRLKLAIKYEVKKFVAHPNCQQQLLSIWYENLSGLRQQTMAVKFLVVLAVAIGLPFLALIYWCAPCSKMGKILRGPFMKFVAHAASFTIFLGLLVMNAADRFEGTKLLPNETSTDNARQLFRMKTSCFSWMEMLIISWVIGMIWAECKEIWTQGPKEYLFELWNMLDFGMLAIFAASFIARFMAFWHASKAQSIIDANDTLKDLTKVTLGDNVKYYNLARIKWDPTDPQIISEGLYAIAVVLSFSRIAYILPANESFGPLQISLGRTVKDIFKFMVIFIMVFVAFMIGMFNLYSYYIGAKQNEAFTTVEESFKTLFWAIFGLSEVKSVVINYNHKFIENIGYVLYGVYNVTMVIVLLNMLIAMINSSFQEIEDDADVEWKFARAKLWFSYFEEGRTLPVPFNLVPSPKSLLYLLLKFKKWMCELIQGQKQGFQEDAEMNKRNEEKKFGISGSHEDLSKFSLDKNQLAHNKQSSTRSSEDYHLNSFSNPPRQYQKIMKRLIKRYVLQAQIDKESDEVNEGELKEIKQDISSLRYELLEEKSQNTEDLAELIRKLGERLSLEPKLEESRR
Sequence of Short transient receptor potential channel 4 (Mus musculus) (Q9QUQ5 whole entry, looked up): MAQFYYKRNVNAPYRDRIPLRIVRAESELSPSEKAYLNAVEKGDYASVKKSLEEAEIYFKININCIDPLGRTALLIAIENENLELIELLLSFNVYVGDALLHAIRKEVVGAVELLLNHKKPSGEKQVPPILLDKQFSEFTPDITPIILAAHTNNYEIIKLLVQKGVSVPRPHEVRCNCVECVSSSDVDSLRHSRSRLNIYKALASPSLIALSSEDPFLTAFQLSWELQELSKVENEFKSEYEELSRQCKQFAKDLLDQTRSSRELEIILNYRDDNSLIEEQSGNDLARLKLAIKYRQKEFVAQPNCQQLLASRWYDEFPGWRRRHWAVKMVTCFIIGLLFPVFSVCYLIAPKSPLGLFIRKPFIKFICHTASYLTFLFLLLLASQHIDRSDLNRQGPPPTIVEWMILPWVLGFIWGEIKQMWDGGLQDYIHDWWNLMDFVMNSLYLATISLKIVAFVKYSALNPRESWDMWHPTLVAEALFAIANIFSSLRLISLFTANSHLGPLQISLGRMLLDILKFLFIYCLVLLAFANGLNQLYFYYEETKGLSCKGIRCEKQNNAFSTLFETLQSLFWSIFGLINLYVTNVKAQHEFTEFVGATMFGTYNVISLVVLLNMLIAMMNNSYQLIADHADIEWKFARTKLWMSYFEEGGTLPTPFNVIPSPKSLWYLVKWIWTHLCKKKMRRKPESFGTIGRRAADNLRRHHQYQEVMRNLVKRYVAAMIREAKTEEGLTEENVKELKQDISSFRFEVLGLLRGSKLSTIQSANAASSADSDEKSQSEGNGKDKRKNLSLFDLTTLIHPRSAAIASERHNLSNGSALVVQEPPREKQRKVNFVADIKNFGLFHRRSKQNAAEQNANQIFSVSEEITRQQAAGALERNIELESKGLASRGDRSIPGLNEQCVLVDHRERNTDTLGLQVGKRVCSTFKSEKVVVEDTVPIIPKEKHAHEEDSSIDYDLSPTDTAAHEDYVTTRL

Consider `COc1ccc(NC(=O)c2cccc(N3C(=O)C4CC=C(C)CC4C3=O)c2)c(OC)c1` (stereo unspecified), for which the outcome in [1], in test [2], in [3], in [4], in test [6] and in test [7] was inactive. The result in test [8], in [9], in test [10], in test [11], in [12] and in test [13] was inactive. The outcome in test [14], in test [15] and in [16] was inactive. Moreover, in test [5], the inhibition is 75% (active).
Consider `O=C(Cc1cccc2ccccc12)Nc1ccc(Br)cc1C(=O)O`, for which the outcome in test [1], in test [2], in test [3], in [4], in [6] and in [7] was inactive. Besides, the result in [8], in test [9], in test [10], in test [11], in test [12] and in test [14] was inactive. For the same compound, the outcome in [15] and in [16] was inactive. Moreover, the inhibition in [5] was 89% (active); in [13] it was 28.9% (active).
Turning to `Cc1cccc(N(Cc2ccccc2)C(=O)CSC(C)C(=O)Nc2cc(C)on2)c1` (stereo unspecified), the result in [1], in test [2], in test [3], in test [4], in test [6] and in test [7] was inactive. The outcome in test [8], in test [9], in [10], in test [11], in test [12] and in test [14] was inactive. Moreover, the result in [15] and in test [16] was inactive. Also, the inhibition in test [5] is 91% (active); in test [13], 31.4% (active).
Turning to `CCCCNCC1C(Oc2ccc(Cl)cc2)C(=O)N1c1ccccc1C` (stereo unspecified), the result in test [1], in test [2], in test [3], in [4], in [5] and in test [6] was inactive. Also, the outcome in [7], in test [8], in [9], in test [10], in test [11] and in test [12] was inactive. Also, the outcome in test [13], in [14], in test [15] and in [16] was inactive.
`Cn1c(-c2ccccc2)cnc1NCc1ccc(F)cc1`: the outcome in test [1], in test [2], in test [3], in test [4], in test [7] and in test [8] was inactive. For the same compound, the compound was called inactive in [9], in test [10], in test [11], in [12], in test [14] and in test [15]. The outcome in test [16] was inactive. Moreover, the results for the inhibition in [5], in test [6] and in test [13] were 81% (active), 53% (active) and 25.1% (active), respectively.
Consider `CCC1(C(=O)c2ccccc2)C(c2ccc([N+](=O)[O-])cc2)C1(C(=O)OC)C(=O)OC` (stereo unspecified), for which the result in test [1], in test [2], in [3], in test [4], in test [6] and in [7] was inactive. Besides, the result in test [8], in test [9], in test [10], in test [11], in [12] and in [13] was inactive. For the same compound, the outcome in test [14], in test [15] and in test [16] was inactive. Moreover, in test [5], the inhibition is 71% (active).
As to `O=C(Cc1ccccc1)Nc1ccccc1Sc1ccccc1`, the outcome in [1], in [2], in test [3], in test [4], in test [6] and in test [7] was inactive. Besides, the outcome in test [8], in [9], in test [10], in [11], in test [12] and in test [14] was inactive. In addition, the result in test [15] and in test [16] was inactive. In addition, the inhibition in test [5] was 86% (active); in [13], 40.9% (active).
`COc1cc(CNCCCN2CCOCC2)cc(Br)c1OCc1ccc(Cl)cc1`: the result in [1], in [2], in test [3], in [4], in test [5] and in test [6] was inactive. For the same compound, the result in [7], in test [8], in test [10], in test [11], in [12] and in test [14] was inactive. In addition, the result in test [15] and in test [16] was inactive. Further, the results for the inhibition in [9] and in test [13] were 51% (active) and 23.6% (active), respectively.
Regarding `CCOC(=O)CSc1nc2c(sc(=S)n2-c2ccccc2OC)c(=O)n1-c1ccccc1OC`, the result in [1], in test [2], in test [3], in test [4], in [7] and in [8] was inactive. In addition, the compound was classed as inactive in test [9], in test [10], in test [11], in test [12], in test [14] and in test [15]. Further, the result in test [16] was inactive. Besides, the figures for the inhibition in test [5], in test [6] and in [13] were 71% (active), 38% (active) and 31.3% (active), respectively.
Turning to `CCc1ccc(/C=C2/SC(=S)N(CCCC(=O)Nc3ccccc3C(=O)O)C2=O)cc1`, the result in test [1], in [2], in test [3], in test [4], in test [6] and in test [7] was inactive. Besides, the result in test [8], in test [9], in [10], in test [11], in test [12] and in test [14] was inactive. For the same compound, the outcome in test [15] and in test [16] was inactive. Also, the inhibition is 93% (active) in test [5] and 21.2% (active) in [13].
For the compound `O=C(c1ccc2c(c1)OCO2)C1CCCN(Cc2cc(F)ccc2-n2cccn2)C1` (stereo unspecified), the outcome in test [1], in test [2], in test [3], in [4], in test [6] and in test [7] was inactive. Moreover, the result in test [8], in [9], in [10], in test [11], in test [12] and in test [14] was inactive. Besides, the result in [15] and in test [16] was inactive. The results for the inhibition in [5] and in test [13] were 87% (active) and 32.9% (active), respectively.
On to `O=c1oc2ccccc2c(Nc2ccccc2)c1CN1CCCCC1`, for which the result in test [1], in test [2], in test [3], in test [4], in test [7] and in [8] was inactive. The outcome in [9], in test [10], in test [11], in [12], in test [13] and in test [14] was inactive. Besides, the result in [15] and in test [16] was inactive. The figures for the inhibition in test [5] and in test [6] were 84% (active) and 46% (active), respectively.
Take `CCCCOc1ccc(Nc2cc(Cl)ccc2C(=O)O)cn1`: the result in test [1], in test [2], in [3], in test [4], in test [5] and in test [6] was inactive. The result in [7], in test [8], in [9], in test [10], in [11] and in [12] was inactive. The result in test [14], in test [15] and in [16] was inactive. In addition, the inhibition in [13] was 27.6% (active).
As for `Cc1ccc(-c2csc(NC(=O)C3CC=CCC3C(=O)O)c2C(=O)OC(C)C)cc1` (stereo unspecified), the outcome in [1], in test [2], in test [3], in test [4], in [5] and in test [6] was inactive. Also, the result in test [7], in test [8], in test [9], in test [10], in test [11] and in test [12] was inactive. Also, the result in [14], in test [15] and in test [16] was inactive. In addition, the inhibition in [13] was 20.1% (active).
For `O=C(COC(=O)C1CC1)Nc1nc(-c2ccc(F)c(F)c2)cs1`, the outcome in test [1], in test [2], in [3], in test [4], in test [6] and in test [7] was inactive. For the same compound, the result in [8], in test [9], in test [10], in test [11], in [12] and in test [14] was inactive. Also, the result in [15] and in [16] was inactive. The values for the inhibition in test [5] and in test [13] were 70% (active) and 41.5% (active), respectively.
In the case of `O=C1CN=C(Nc2cccc(C(F)(F)F)c2)N1C1CCCC1`, the result in [1], in test [2], in test [3], in test [4], in [6] and in test [7] was inactive. For the same compound, the outcome in [8], in [9], in test [10], in test [11], in [12] and in [14] was inactive. In addition, the result in test [15] and in test [16] was inactive. Moreover, the inhibition in test [5] was 94% (active); in [13], 26.8% (active).
